Sampled rows, rich in hits. Any-hit rate of the full collection: about 7.8%.
HCMV inh: human cytomegalovirus inhibition; HFF cells, HCMV-luciferase reporter, 72 h; hits give low values; activity change, negative = inhibition, % at 57.5 µM; 410,000 tested, 4.5% active; AID 1259415; in the data active = activity change below about -60%; inconclusive = no clear call, values can overlap the other calls; inactive = above about -39%
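Steps: HFFs plated, 16 h 37C; compounds added; HCMV-luciferase added to MOI 1 PFU/cell; 72 h 37C; OneGlo reagent, 5 min room temperature; luminescence read, normalized to controls.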
VACV Venus inh: inhibitors of vaccinia virus (Venus reporter); Vaccinia virus Venus reporter expression, fluorescence; Potency, µM (doses to about 36.5 µM), for the others: at the highest dose activity change, negative = inhibition, usual class: inhibitors; 330,000 tested, 0.46% active; AID 720580; calls by dose curve; tested in A549 cells; note: potency is the fitted concentration of half-maximal effect; nearly all actives have a fitted effect of over 30% in size
HCV inh: inhibitors of hepatitis C virus infection. 340,000 tested, 3.4% active. Potency, µM (titrated, usually from 41.8 µM), for the others: at the top dose activity change, negative = inhibition, usual class: inhibitors. Huh7.5.1 HCVcc-Cre infection, luciferase reporter, 44 h; active = well fitted inhibition curve with a large enough effect; inconclusive = small, poorly fitted or top-dose-only effect, or another doubt; inactive = no such curve, though single readings can be large or run the other way; note: potency is the fitted concentration of half-maximal effect
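Seed cells (1,000/well) for 4 h; treat with compound and infect with HCVcc-Cre, moi about 0.5. Incubate 44 h, then detect luciferase activity.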
LASV entry inh: inhibitors of Lassa virus binding or cell entry | Lassa virus pseudotype entry inhibition, cell reporter | Potency, µM (titrated, usually from 37.9 µM), for inactives: top-dose activity change, negative = inhibition, actives largely listed as inhibitors | 300,000 tested, 1.2% active | AID 540256; calls by dose curve; tested in HEK293 cells; note: potency is the fitted concentration of half-maximal effect; nearly all actives have a fitted effect of over 50% in size
MARV entry inh: inhibitors of Marburg virus binding or cell entry | Marburg virus pseudotyped entry inhibition, cell reporter | Potency, µM (doses to about 37.8 µM), without a hit: at the top dose activity change, negative = inhibition, most hits filed as inhibitors | 300,000 tested, 1.8% active; calls by dose curve; tested in HEK293 cells; note: potency is the fitted concentration of half-maximal effect
VACV mCherry inh: vaccinia inhibition (mCherry reporter) | Vaccinia virus mCherry reporter infection, fluorescence | Potency, µM (titrated, usually from 36.5 µM), inactives show at the highest dose activity change, negative = inhibition, actives largely listed as inhibitors | 310,000 tested, 0.63% active | AID 720579; calls by dose curve; tested in A549 cells; note: potency is the fitted concentration of half-maximal effect; nearly all actives have a fitted effect of over 35% in size
Active calls of the source: *; i = inactive; ? = inconclusive; / = not tested or not shown; [ ] = dose if it differs, or a comment. % is set by controls: 0 for no effect and ±100 for the full control effect.

SMILES | HCMV inh | VACV Venus inh | HCV inh | LASV entry inh | MARV entry inh | VACV mCherry inh
CCc1ccc2ncc3c(-c4ccccc4)nn(-c4ccccc4)c3c2c1 | -17.9 | -13.5% | / | -2.8%[46.1 µM] | -8.8%[46.1 µM] | i
CC(=O)N1CCc2cc(S(=O)(=O)Nc3ccc(C)cc3)ccc21 | -63.7* | -12.6% | -10.9% | -0.9% | ? | -21.2%
COc1ccc(OC)c(S(=O)(=O)NCc2ccc3c(c2)CCN3C(=O)c2cccc(C)c2)c1 | -79.9* | -21.5% | / | ? | / | -27.0%
Cc1ccc2nc(-c3ccccc3)cc(C(=O)N(C)CC(=O)Nc3ccccc3Br)c2c1 | -19.4 | -5.8% | ? | ? | 11.2µM* | i
O=[S+]1([O-])C[C@H](N2CC[C@@H](O)C2)[C@H](COCc2ccccc2)N1 | / | / | / | -4.0%[46.1 µM] | / | /
CCN(CC)CCN(C(=O)CCS(=O)(=O)c1ccccc1)c1nc2cc3c(cc2s1)OCO3 | 24.2 | -28.6% | 2.0% | ? | ? | ?
Cc1ccc2occ(/C=N/NC(=O)[C@@H](N)Cc3ccccc3)c(=O)c2c1 | -84.0* | -1.9%[7.34 µM] | -11.7% | 1.2% | 6.0%[46.1 µM] | i[7.34 µM]
Cc1ccc(CSc2c(C)cnc3c2c(=O)n(C)c(=O)n3C)cc1 | -8.1 | -6.4% | / | 21.6%[46.1 µM] | / | -2.6%
CCCOc1ccc(NC(=O)CC2C(=O)N(c3ccc(OC)cc3)C(=O)N2CCc2ccncc2)cc1 (stereo not given) | -37.0 | -1.8% | / | ? | / | 0.1%
CC(=O)c1ccc(Nc2cc(C)nc3c(C)cc(C)cc23)cc1 | ? | -25.2% | ? | ? | 4.11µM* | -30.0%
Fc1ccc(-c2noc3nc(NCC4CCCO4)ccc23)cc1 (stereo not given) | 79.9 | / | / | / | / | /
CC(C)(C)c1cc(CCC(=O)N2CCNCC2)c(C(C)(C)C)cc1O | -2.1 | / | ? | -23.5% | 14.6µM* | /
COc1ccc(CC(=O)NCCc2cn(C)c3ccccc23)cc1OC | -17.2 | / | / | / | / | /
O=C(C1CC(=O)N(C2CCCC2)C1)N1CCC(Cc2ccccc2)CC1 (stereo not given) | -65.2* | -21.1% | ? | 0.7% | -1.3% | -23.3%
Cc1ccc(CNC(=O)Cn2c(=O)n(Cc3ccccc3)c(=O)c3c2c2cc(C)ccc2n3C)cc1 | 33.7 | -1.5% | / | 8.2%[46.1 µM] | / | 3.7%
CCCCN(CC)CCCNC(=O)c1c(C)oc2ncnc(N3CCOCC3)c12 | -66.4* | -18.4% | / | 21.0%[46.1 µM] | / | -14.5%
COc1ccc(CCNC(=O)C2CC(=O)N(c3ccc(C)cc3)C2)cc1OC (stereo not given) | 7.4 | -12.9% | 5.7% | -1.8%[46.1 µM] | 15.9%[46.1 µM] | -3.4%
COc1ccc(C(=O)N2CCC(c3nc(-c4ccc(S(=O)(=O)N5CCCC5)cc4)no3)CC2)cc1 | -81.2* | -21.0% | / | -24.3%[46.1 µM] | ? | ?
Cn1c(CSCc2ccc(F)cc2)nnc1SCC(=O)N1CCN(c2ccccc2)CC1 | -68.5* | ? | ? | ? | ? | /
C/C(=N/NC(=O)CSc1nc2ccccc2n1C)c1ccncc1 | -100.6* | -10.4% | 11.3% | 17.1%[46.1 µM] | 3.3%[46.1 µM] | i
Cc1ccccc1NC(=O)CCC(=O)N1CC(C)Sc2ccccc21 (stereo not given) | ? | -1.3% | / | 20.4%[46.1 µM] | / | -11.0%
COc1ccc(-c2csc(-c3cccnc3)n2)cc1C | -103.1* | / | ? | 4.7% | -14.0% | /
CCS(=O)(=O)N1CCC2(CC1)OC(=O)C(C)=C2C(=O)NCc1ccccc1C | 17.1 | -7.4% | / | ? | / | -6.8%
Cc1cc2n(n1)CCCN2C(=O)Nc1cccc(C)c1C | -1.3 | -15.6% | / | -11.9%[46.1 µM] | / | -16.4%
COc1cccc(/C=N/Nc2ccc(S(=O)(=O)O)cc2)c1O | 35.1 | / | 2.2% | -1.2% | 6.1% | /
COc1cc(/C=N/NC(=O)c2cc(-c3cccc(OC(C)C)c3)nc3ccccc23)ccc1O | -60.6* | 11.6% | ? | 3.55µM* | 3.55µM* | ?
CCOCCOC(=O)c1[nH]c2c(c1C)C(=O)CC(c1cccs1)C2 (stereo not given) | -81.3* | ? | 16.9% | ? | ? | -6.6%

Compound activity from PubChem BioAssay.
